Test [1] can be described thus: Quantitative High-Throughput drug screen in 47 multiple myeloma cell lines against the NCATS MIPE library collection: OPM1_PLB cell viability assay (AID 1918989). Also: nearly all actives have a fitted effect of over 40% in size. In outline:
(§1)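 qHTS format: cells plated (500/well), pin-dosed with MIPE 4.0 compounds, kept 48 h at 37 °C. Readout was CellTiter-Glo luminescence, median RLU.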

Test [2] in a line: Quantitative High-Throughput drug screen in 47 multiple myeloma cell lines against the NCATS MIPE library collection: XG1_PLB cell viability assay (AID 1919866). Also: nearly all actives have a fitted effect of over 35% in size. In outline:
as §1

The nature of test [3]: Quantitative High-Throughput drug screen in 47 multiple myeloma cell lines against the NCATS MIPE library collection: VP6_DJ cell viability assay (AID 1919867). Also: nearly all actives have a fitted effect of over 40% in size. A digest of the protocol: as §1
A short description of test [4]: Quantitative High-Throughput drug screen in 47 multiple myeloma cell lines against the NCATS MIPE library collection: PE2_PLB cell viability assay (AID 1919869). Also: nearly all actives have a fitted effect of over 35% in size. In outline: as §1
A short description of test [5]: Quantitative High-Throughput drug screen in 47 multiple myeloma cell lines against the NCATS MIPE library collection: PCM6_Riken cell viability assay (AID 1919870). Also: nearly all actives have a fitted effect of over 30% in size. In outline:
as §1

A short description of test [6]: Quantitative High-Throughput drug screen in 47 multiple myeloma cell lines against the NCATS MIPE library collection: RPMI8226_ATCC cell viability assay (AID 1919871). Also: nearly all actives have a fitted effect of over 30% in size. A digest of the protocol:
as §1

The nature of test [7]: Quantitative High-Throughput drug screen in 47 multiple myeloma cell lines against the NCATS MIPE library collection: KMS28BM_JCRB cell viability assay (AID 1919874). Also: nearly all actives have a fitted effect of over 35% in size. A digest of the protocol:
as §1

Test [8] can be described thus: Quantitative High-Throughput drug screen in 47 multiple myeloma cell lines against the NCATS MIPE library collection: OCIMY5_PLB cell viability assay (AID 1918988). Also: nearly all actives have a fitted effect of over 65% in size. A digest of the protocol:
as §1

Test [9] is described as follows: Quantitative High-Throughput drug screen in 47 multiple myeloma cell lines against the NCATS MIPE library collection: XG6_PLB cell viability assay (AID 1919865). Also: nearly all actives have a fitted effect of over 40% in size. A digest of the protocol:
as §1

Test [10] is described as follows: Quantitative High-Throughput drug screen in 47 multiple myeloma cell lines against the NCATS MIPE library collection: KMS34_JCRB cell viability assay (AID 1918985). Also: nearly all actives have a fitted effect of over 40% in size. A digest of the protocol: as §1
The nature of test [11]: Quantitative High-Throughput drug screen in 47 multiple myeloma cell lines against the NCATS MIPE library collection: OCIMY7_PLB cell viability assay (AID 1918987). Also: nearly all actives have a fitted effect of over 65% in size. In outline:
as §1

Test [12] can be described thus: Quantitative High-Throughput drug screen in 47 multiple myeloma cell lines against the NCATS MIPE library collection: SKMM1_PLB cell viability assay (AID 1919863). Also: nearly all actives have a fitted effect of over 35% in size. The settings on record: SKMM1 myeloma viability, CellTiter-Glo ATP, 48 h; viability: hits give low values. In outline:
as §1

Test [13] can be described thus: Quantitative High-Throughput drug screen in 47 multiple myeloma cell lines against the NCATS MIPE library collection: OPM2_DSMZ cell viability assay (AID 1919872). Also: nearly all actives have a fitted effect of over 30% in size. In outline: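 CellTiter-Glo luminescence (ATP) after 48 h compound exposure, 37C/5% CO2; 500 cells/well; MIPE 4.0 approved/investigational drugs pinned in; DMSO = 100%, media only = 0% viability.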
Test [14] in a line: Quantitative High-Throughput drug screen in 47 multiple myeloma cell lines against the NCATS MIPE library collection: KMS11_JCRBsus cell viability assay (AID 1919873). Also: nearly all actives have a fitted effect of over 50% in size. In outline:
as §1

The nature of test [15]: Quantitative High-Throughput drug screen in 47 multiple myeloma cell lines against the NCATS MIPE library collection: U266_ATCC cell viability assay (AID 1919864). Also: nearly all actives have a fitted effect of over 35% in size. In outline:
as §1

Test [16] is described as follows: Quantitative High-Throughput drug screen in 47 multiple myeloma cell lines against the NCATS MIPE library collection: UTMC2_PLB cell viability assay (AID 1919868). Also: nearly all actives have a fitted effect of over 55% in size. Conditions: CellTiter-Glo ATP luminescence, 48 h; viability (% of DMSO control): at 45.8 µM (top of the series). A digest of the protocol: as §1

Each structure is given as a SMILES string. Records with an inconclusive call do not appear. Unmarked numbers belong to inactive results. The source made the active and inactive calls. Calls follow the shape of the dose curve; as a rule, active = well fitted cell-killing curve with a large enough effect; inconclusive = small, poorly fitted or top-dose-only effect, or effect the other way; inactive = no such curve, though single readings can be large or run the other way.
Potency is read from the fitted curve at half-maximal effect.

Take `CCc1cc(Nc2nccc(-c3c(-c4ccc(OC)c(C(=O)Nc5c(F)cccc5F)c4)nc4ccccn34)n2)c(OC)cc1N1CCC(N2CCN(S(C)(=O)=O)CC2)CC1`: the Potency in test [1] is 14.8 µM (active); in test [2], 1.18 µM (active); in test [3], 2.64 µM (active); in [4] it was 5.26 µM (active); in test [6], 20.9 µM (active). In addition, the Potency entry in test [5] is “inactive”.
For `c1ccc(-c2nn3c(c2-c2ccnc4cc(OCCN5CCOCC5)ccc24)CCC3)nc1`, the Potency entry in test [1] and in test [7] was “inactive” throughout. Also, the Potency in test [3] is 1.87 µM (active); in test [4], 10.5 µM (active); in test [6], 20.9 µM (active).
`Nc1ncnc2nc(-c3ccc(N4CCOCC4)nc3)cc(-c3cccc(Br)c3)c12`: the Potency in [8] is 16.6 µM (active); in test [1], 20.9 µM (active); in [9], 10.5 µM (active); in test [2], 16.6 µM (active); in test [4] it was 18.7 µM (active).
As to `CN[C@@H](C)C(=O)N[C@H]1CCCC[C@H]2CC[C@@H](C(=O)N[C@@H](c3ccccc3)c3cn(CCCCc4ccc(CCCCn5cc([C@@H](NC(=O)[C@@H]6CC[C@@H]7CCCC[C@H](NC(=O)[C@H](C)NC)C(=O)N76)c6ccccc6)nn5)cc4)nn3)N2C1=O`, the Potency result in test [10], in test [13] and in test [14] was “inactive” in each case. Also, the Potency is 0.001 µM (active) in test [11]; 16.6 µM (active) in [8]; 16.6 µM (active) in test [1]; 0.0037 µM (active) in [12]; 23.5 µM (active) in [2]; 18.7 µM (active) in test [3]. Besides, the Potency in test [4] is 18.7 µM (active).
`CNC(=O)c1ccc(C)c(-n2c(C)cc(OCc3ccc(F)cc3F)c(Br)c2=O)c1`: the Potency in test [11] was 8.33 µM (active); in test [1], 13.2 µM (active); in test [3] it was 16.6 µM (active); in test [5], 14.8 µM (active). The viability in test [12] is 116%. In addition, the Potency entry in [15], in test [6], in [13] and in test [7] was “inactive” in each case.
As to `COc1ccc(-c2c(-c3ccc(O)cc3O)n[nH]c2C)cc1`, the Potency entry in test [10], in test [6] and in [13] was “inactive” throughout. Moreover, the figures for the Potency in [1], in [3] and in [14] were 30.3 µM (active), 34 µM (active) and 48.1 µM (active), respectively. The viability in [12] is 137%.
Turning to `COc1ccccc1[C@H](c1cccc2ccccc12)[C@@](C)(C#N)C(=O)N1CCC(c2cccc(C(F)(F)F)c2)CC1`, the Potency was 5.9 µM (active) in [11]; 4.69 µM (active) in test [8]; 5.9 µM (active) in test [1]; 5.9 µM (active) in [12]; 5.26 µM (active) in test [3]; 5.26 µM (active) in test [16]. For the same compound, the Potency was 5.9 µM (active) in test [4]; 5.9 µM (active) in test [5]; 8.33 µM (active) in test [13]; 1.05 µM (active) in test [14]; 4.18 µM (active) in test [7].
In the case of `CC1(C)CNc2cc(NC(=O)c3cccnc3NCc3ccncc3)ccc21`, the Potency in [11] was 0.372 µM (active); in test [9], 0.372 µM (active); in [3], 1.66 µM (active); in test [6] it was 18.7 µM (active); in test [14], 20.9 µM (active). Besides, the Potency entry in [1] and in [7] was “inactive” each time.
As for `COCC(=O)NCC=Cc1ccc2ncnc(Nc3ccc(Oc4ccc(C)nc4)c(C)c3)c2c1`, the Potency in test [1] is 18.7 µM (active); in test [3], 18.7 µM (active); in test [4], 16.6 µM (active); in test [6], 16.6 µM (active); in test [14], 18.7 µM (active); in [7], 29.6 µM (active).
Regarding `NC(=O)c1ccc(-c2nc(-c3ccc4c(c3)OCO4)c(-c3ccccn3)[nH]2)cc1`, the Potency in test [10] was 2.64 µM (active); in [8], 9.35 µM (active). For the same compound, the Potency result in test [15], in [9], in test [14] and in [7] was “inactive” throughout.
For the compound `O=C(Nc1nc2ccccc2n1CCN1CCOCC1)c1cccc([N+](=O)[O-])c1`, the Potency is 1.87 µM (active) in test [11]; 5.9 µM (active) in test [8]; 1.32 µM (active) in test [9]; 1.05 µM (active) in test [4]; 1.87 µM (active) in test [5]. For the same compound, the Potency entry in [13], in test [14] and in test [7] was “inactive” each time.
With `O=C(c1cc(Cc2n[nH]c(=O)c3ccccc23)ccc1F)N1CCN(C(=O)C2CC2)CC1`, the Potency result in test [10], in test [1], in test [6], in test [13] and in [7] was “inactive” throughout. Besides, the Potency in test [11] was 2.64 µM (active); in test [16], 10.5 µM (active); in test [4], 18.7 µM (active); in [5], 11.8 µM (active). Also, in [12], the viability was 93.3%.
In the case of `COc1cc(F)c(F)c(Nc2ccc(I)cc2F)c1NS(=O)(=O)C1(C[C@H](O)CO)CC1`, the Potency was 16.6 µM (active) in test [11]; 11.8 µM (active) in test [1]; 16.6 µM (active) in [15]; 10.5 µM (active) in [6]; 16.6 µM (active) in test [14]; 20.9 µM (active) in test [7]. For the same compound, the Potency result in test [13] was “inactive”.
Take `Cc1cccc(-c2[nH]c(C(C)(C)C)nc2-c2ccc3nccnc3c2)n1`: the Potency is 2.96 µM (active) in test [3], 2.64 µM (active) in test [16], 2.09 µM (active) in test [4] and 7.43 µM (active) in [5]. The Potency entry in [13] was “inactive”.
Consider `CCCc1nn(C)c2c(=O)[nH]c(-c3cc(S(=O)(=O)N4CCN(C)CC4)ccc3OCC)nc12`, for which the Potency was 7.43 µM (active) in test [8] and 20.9 µM (active) in test [15].
Take `C[C@@H]1CN(Cc2ccc(F)cc2)[C@@H](C)CN1C(=O)c1cc2c(C(=O)C(=O)N(C)C)cn(C)c2cc1Cl`: the Potency is 14.8 µM (active) in test [11]; 29.6 µM (active) in test [1]; 14.8 µM (active) in [3]; 16.6 µM (active) in [4]; 18.7 µM (active) in test [5]. Besides, the Potency entry in test [13] is “inactive”.

Values taken from PubChem BioAssay (NCATS).
